Active and inactive are the calls of the source. Unless noted, no rule for the calls is given here.
How the values were obtained:
[1] = compound effects on lung adenocarcinoma cell viability – A549, calcein-AM fluorescence, 48 h, basal, profiling panel (AID 1162); conditions: higher = more signal; also: test concentration not given here
[2] = compound effects on differentiated 3T3-L1 adipocyte viability – cell-based, 3T3-L1 adipocytes, calcein-AM fluorescence, 48 h, basal, profiling panel (AID 1163); conditions: 3T3-L1 adipocytes viability, higher = more signal; also: test concentration not given here
[3] = compound effects on hepatocellular carcinoma cell viability – HepG2, calcein-AM fluorescence, 48 h, basal, profiling panel (AID 1164); conditions: higher = more signal; also: test concentration not given here
[4] = compound effects on multiple myeloma cell viability – MM1S, calcein-AM fluorescence, 48 h, basal, profiling panel (AID 1165); conditions: higher = more signal; also: test concentration not given here
[5] = calcein-AM signal in unstimulated myeloma cells – cell-based, calcein-AM fluorescence, 48 h, PK04 Diversity Set, profiling panel (AID 1166); conditions: RPMI8226 myeloma viability, higher = more signal;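 also: cells grown under basal conditions without added stimulus; test concentration not given here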
[6] = JC-1 mitochondrial signal, unstimulated HepG2 cells – cell-based, JC-1 fluorescence, 24 h, 100 nL compound, profiling panel (AID 1167); conditions: HepG2 mitochondrial potential, higher = more signal; also: test concentration not given here
[7] = JC-1 mitochondrial signal, unstimulated adipocytes – cell-based, JC-1 fluorescence, 3T3-L1 adipocytes, 24 h, 100 nL compound, profiling panel (AID 1168); conditions: JC-1 mitochondrial fluorescence, higher = more signal, called active from +8 up or from −8 down; also: test concentration not given here
[8] = JC-1 mitochondrial signal, unstimulated myeloma cells – cell-based, JC-1 fluorescence, RPMI8226, 24 h, 100 nL compound, profiling panel (AID 1169); conditions: JC-1 mitochondrial potential fluorescence, higher = more signal; also: test concentration not given here
[9] = JC-1 mitochondrial signal, unstimulated MM1S myeloma – cell-based, JC-1 fluorescence, 24 h, 100 nL compound, profiling panel (AID 1170); conditions: MM1S mitochondrial potential, higher = more signal; also: test concentration not given here
[10] = resazurin metabolic signal in A549 cells – cell-based, resazurin fluorescence, 24 h, PK04 Diversity Set, profiling panel (AID 1171); conditions: A549 viability, higher = more signal, called active from +8 up or from −8 down; also: test concentration not given here
[11] = resazurin metabolic signal in HepG2 cells – cell-based, resazurin fluorescence, 24 h, PK04 Diversity Set, profiling panel (AID 1172); conditions: HepG2 viability, higher = more signal; also: test concentration not given here
[12] = budding yeast growth changes without added modifier – OD600, strain BY4716, 24 h, basal condition, primary screen (AID 1173); conditions: S. cerevisiae BY4716 growth, OD600, 24 h; higher = more signal, called active from +8 up or from −8 down
[13] = viability profiling in MM1S myeloma cells – cell-based, resazurin fluorescence, basal, 24 h, PK04 Diversity Set, profiling panel (AID 1174); conditions: higher = more signal, called active from +8 up or from −8 down; also: test concentration not given here
[14] = target: Dihydroorotate dehydrogenase (quinone), mitochondrial (Plasmodium falciparum (isolate 3D7)) (UniProt Q08210); test: inhibition of P. falciparum DHODH – biochemical, C-terminal His tag, absorbance 600 nm, primary screen (AID 1175); conditions: PfDHODH enzyme, DCIP absorbance 600 nm; higher = more signal, called active from +8 up or from −8 down;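 also: recombinant parasite enzyme with a five histidine tag at its C terminus; test concentration not given here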
[15] = inhibition of PAO1 biofilm formation – strain PAO1, LB-PBS medium, absorbance 600 nm, primary screen (AID 1176); also: test concentration not given here; conditions: P. aeruginosa PAO1 growth/biofilm, A600, 12 h; higher = more signal
[16] = growth modulation of vineyard yeast isolate – strain RM11-1a, OD600, basal, 24 h, primary screen (AID 1177);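 also: cultures grown under basal conditions with no added stressor; test concentration not given here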; conditions: S. cerevisiae RM11-1a growth, OD600, 24 h; higher = more signal, called active from +8 up or from −8 down
[17] = growth of efflux-deficient E. coli DRC39 – strain DRC39, OD650, 24 h, E. coli filamentation inducers, primary screen (AID 1178);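 also: growth measured as culture turbidity by optical density at 650 nm; test concentration not given here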; conditions: E. coli DRC39 acrAB, higher = more signal, called active from +8 up or from −8 down
[18] = growth of efflux-deficient E. coli DRC39 – strain DRC39, OD650, 48 h, E. coli filamentation inducers, primary screen (AID 1179);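 also: screen aims at cell division blockers that make cells filament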; conditions: E. coli DRC39 delta-acrAB growth, higher = more signal, called active from +8 up or from −8 down
[19] = viability profiling in RPMI8226 myeloma cells – cell-based, resazurin fluorescence, basal, 24 h, PK04 Diversity Set, profiling panel (AID 1180); conditions: higher = more signal;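 also: RPMI8826 multiple myeloma cell line at 5000 cells per well; test concentration not given here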
[20] = target: E3 ubiquitin-protein ligase XIAP (Homo sapiens) (UniProt P98170); test: small molecules binding XIAP protein – biophysical, small-molecule microarray, fluorescence 635 nm, primary screen (AID 1181); conditions: higher = more signal;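 also: score merges 667 nm emission and signal to noise over triplicate slides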
Chain of E3 ubiquitin-protein ligase XIAP (Homo sapiens) (P98170 whole entry, looked up): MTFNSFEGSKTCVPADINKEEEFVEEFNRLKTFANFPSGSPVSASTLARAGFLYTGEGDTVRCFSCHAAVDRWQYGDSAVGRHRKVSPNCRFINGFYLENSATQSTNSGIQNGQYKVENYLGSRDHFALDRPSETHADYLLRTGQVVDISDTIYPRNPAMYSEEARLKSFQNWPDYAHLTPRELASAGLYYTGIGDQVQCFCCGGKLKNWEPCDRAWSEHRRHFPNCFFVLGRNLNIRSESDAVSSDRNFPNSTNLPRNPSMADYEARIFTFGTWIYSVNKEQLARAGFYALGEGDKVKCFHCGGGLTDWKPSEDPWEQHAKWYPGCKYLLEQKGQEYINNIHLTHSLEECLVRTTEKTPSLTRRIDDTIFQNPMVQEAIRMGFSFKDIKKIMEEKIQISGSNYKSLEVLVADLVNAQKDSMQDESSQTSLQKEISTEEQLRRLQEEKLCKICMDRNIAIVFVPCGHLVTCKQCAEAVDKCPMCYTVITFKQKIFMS

Chain of Dihydroorotate dehydrogenase (quinone), mitochondrial (Plasmodium falciparum (isolate 3D7)) (Q08210 whole entry, looked up): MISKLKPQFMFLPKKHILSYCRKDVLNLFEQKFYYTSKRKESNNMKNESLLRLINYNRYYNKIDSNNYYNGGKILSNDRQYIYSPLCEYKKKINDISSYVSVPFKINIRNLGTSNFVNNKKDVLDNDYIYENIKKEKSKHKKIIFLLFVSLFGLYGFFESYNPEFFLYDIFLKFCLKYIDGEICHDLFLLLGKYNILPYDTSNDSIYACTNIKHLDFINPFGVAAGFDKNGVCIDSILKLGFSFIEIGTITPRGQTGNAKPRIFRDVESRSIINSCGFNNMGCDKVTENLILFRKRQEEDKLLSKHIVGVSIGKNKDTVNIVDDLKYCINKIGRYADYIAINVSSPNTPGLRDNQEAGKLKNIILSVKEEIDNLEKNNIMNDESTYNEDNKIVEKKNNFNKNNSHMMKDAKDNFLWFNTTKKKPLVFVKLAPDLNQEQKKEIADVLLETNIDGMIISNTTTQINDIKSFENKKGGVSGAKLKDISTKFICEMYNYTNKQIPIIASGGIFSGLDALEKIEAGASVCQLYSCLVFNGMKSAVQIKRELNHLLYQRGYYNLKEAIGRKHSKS

Row | SMILES | z-score [1] | z-score [2] | z-score [3] | z-score [4] | z-score [5] | z-score [6] | z-score [7] | z-score [8] | z-score [9] | z-score [10] | z-score [11] | z-score [12] | z-score [13] | composite z-score [14] | z-score [15] | z-score [16] | z-score [17] | z-score [18] | z-score [19] | composite z-score [20]
1 | CCOC(=O)C1=CC[C@@H](c2ccccc2)N(S(=O)(=O)c2ccc(C)cc2)[C@H]1c1ccc(C#N)cc1 | 0.423 | -0.574 | -0.178 | -0.306 | -0.973 | 0.51 | -1.12 (inactive) | 0.124 | -0.725 | 1.39 (inactive) | 0.162 | 1.5 (inactive) | -0.116 (inactive) | -0.0753 (inactive) | 0.381 (inactive) | -0.299 (inactive) | -0.604 (inactive) | -0.288 (inactive) | -1.4 | 0.0123
2 | C=C[C@H](C)[C@H](O)c1ccc(OCCO)cc1 | -0.001 | 0.557 | -0.548 | 1.17 | -0.484 | 0.221 | -0.721 (inactive) | -0.238 | -0.339 | -0.276 (inactive) | 0.847 | -1.4 (inactive) | 0.867 (inactive) | 0.257 (inactive) | 0.261 (inactive) | 0.349 (inactive) | 0.74 (inactive) | 0.715 (inactive) | -1.9 | -0.115
3 | [N-]=[N+]=NCc1ccccc1[C@@H]1OC(c2ccc(OCCCO)cc2)=N[C@]1(Cc1ccccc1N=[N+]=[N-])C(N)=O | -0.533 | 0.306 | 0.0804 | -1.01 | -2.22 | -1.5 | -1.92 (inactive) | -0.918 | -0.0745 | -0.139 (inactive) | -0.0426 | -2.11 (inactive) | -0.727 (inactive) | 0.0263 (inactive) | 0.603 (inactive) | 0.604 (inactive) | 0.333 (inactive) | -0.37 (inactive) | -1.2 | 0.0656
4 | C[n+]1ccc2ccc(O)cc2c1 | -0.274 | 0.509 | -1.33 | 0.653 | -1.91 | -0.774 | -0.917 (inactive) | 1.03 | -0.723 | -0.733 (inactive) | 0.0027 | -1.06 (inactive) | 0.242 (inactive) | -0.843 (inactive) | -0.131 (inactive) | 0.582 (inactive) | 0.0452 (inactive) | -0.0896 (inactive) | -0.654 | 0.473
5 | CCOC(=O)C[C@H]1[C@H](OC(=O)c2ccccc2-c2ccccc2)[C@@H](NC(=O)c2ccc(-c3ccccc3)cc2)c2cc(OCCCO)ccc2N1C(=O)c1ccccc1 | 0.168 | 0.405 | 0.188 | 0.0425 | -0.602 | 1.5 | 0.247 (inactive) | -0.312 | -0.0178 | 0.0248 (inactive) | -0.607 | 0.579 (inactive) | 0.633 (inactive) | 1.03 (inactive) | -0.341 (inactive) | 1.61 (inactive) | 1.39 (inactive) | 0.53 (inactive) | 0.608 | -0.121
6 | NC(=O)NCC#Cc1ccc2c(c1)[C@]1(C(=O)N2)[C@H](C(=O)NC[C@H](O)c2ccccc2)[C@H]2C(=O)O[C@H](c3ccccc3)[C@H](c3ccccc3)N2[C@@H]1c1ccccc1OCCO | -0.321 | 1.02 | -0.252 | 0.325 | -0.636 | -1.64 | 1.34 (inactive) | -0.0808 | -1.01 | 1.02 (inactive) | 0.217 | 0.328 (inactive) | 0.56 (inactive) | 0.833 (inactive) | 1.08 (inactive) | 0.915 (inactive) | 1.01 (inactive) | 0.0227 (inactive) | 0.225 | 0.0864
7 | CCCCN1CC=CC23O[C@@H]4/C=C\CCCOC(=O)C4[C@H]2C(=O)N(C(C)CO)[C@@H]3C1=O (stereo not given in full) | -0.455 | -0.455 | -0.564 | 0.35 | 1.4 | 0.698 | 0.0147 (inactive) | -0.546 | -1.11 | -0.249 (inactive) | -0.901 | -0.138 (inactive) | 0.196 (inactive) | -0.415 (inactive) | -0.857 (inactive) | 0.429 (inactive) | 0.742 (inactive) | 0.738 (inactive) | 0.442 | -0.157
8 | O[C@@H](Cc1ccccc1)[C@@H](/C=C/c1ccccc1)NCc1ccccc1Br | 0.0965 | -0.766 | -0.0276 | -1.3 | -0.771 | 0.313 | 0.19 (inactive) | -0.228 | -1.8 | -0.396 (inactive) | 0.13 | -6.87 (inactive) | 0.119 (inactive) | -1.05 (inactive) | -0.107 (inactive) | -0.955 (inactive) | 0.429 (inactive) | -0.21 (inactive) | 0.115 | -0.214
9 | COCC1=C([C@H](O)CCc2ccccc2)[C@H](CO)[C@@H]2C(=O)N(Cc3ccccc3)C(=O)[C@@H]2C1 | 0.883 | 0.709 | 0.984 | 0.418 | 0.438 | 0.592 | 0.424 (inactive) | 0.469 | -1.37 | 0.859 (inactive) | -0.062 | -1.55 (inactive) | 0.0871 (inactive) | -1.91 (inactive) | -0.295 (inactive) | 0.723 (inactive) | 1.09 (inactive) | 0.738 (inactive) | 0.449 | -0.031

— PubChem BioAssay
